These results are taken from PubChem BioAssay.

A number with no mark means an inactive call. For some of these results: Results with a measured potency or affinity are listed apart. Active and inactive are the calls of the source. Unless noted, how the calls were made is not given here.

The nature of assay [1]: antimalarial activity against Dd2 strain (AID 2302;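 active means growth inhibition above 50% at the single 2 µM test dose, taken to imply half-maximal potency below 2 µM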;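 further: 0% = DMSO untreated growth and 100% = chloroquine plus artemisinin killed control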). The conditions noted are these: P. falciparum Dd2 in RBCs, LDH growth readout, 72 h; at 2 µM; stronger effect = higher value.
Assay [2] is described as follows: human hepatoma cell viability loss – ATP luminescence, cytotoxicity control for P. falciparum antimalarial project, primary screen (AID 2303;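 active means inhibition above 50%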;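 further: 0% = DMSO wells and 100% = digitonin-killed cells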). As to conditions: HepG2 viability, 24-48 h, at 10 µM, stronger effect = higher value.
In assay [3] the target is L-lactate dehydrogenase (Plasmodium falciparum (isolate CDC / Honduras)) (UniProt Q27743). Description: PfLDH activity inhibition – cell lysate, 3D7 strain, counter-screen for P. falciparum growth inhibition project (AID 2304).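 Further: 0% = vehicle and 100% = reference inhibitor.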 The conditions noted are these: P. falciparum 3D7 crude extract, LDH APAD/NBT absorbance; at 2 µM; stronger effect = higher value. A general note: A counterscreen serves to expose hits that act by an unwanted route or on another target.

Assay [4] can be described thus: inhibition of 3D7 malaria parasite growth – strain 3D7 (AID 2306).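 Further: 0% = DMSO wells and 100% = chloroquine plus artemisinin control wells.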 As to conditions: P. falciparum 3D7 erythrocytic growth, LDH absorbance, 72 h; at 2 µM; stronger effect = higher value.
Assay [5] concerns the target Calcium-dependent protein kinase 1 (Plasmodium falciparum (isolate 3D7)) (UniProt P62344). The assay can be described thus: PfCDPK1 kinase inhibitors, biochemical, TCAMS library (AID 1159585; cut-off not given, nearly all actives have IC50 up to about 0.98 µM;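 further: inhibitors leave more ATP so luminescence rises with inhibition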). As to conditions: recombinant PfCDPK1, Kinase-Glo ATP depletion luminescence. Background: Kinase-Glo measures the ATP left after a reaction by luminescence.
Assay [6] has as its target Plasmodium falciparum protein kinase 6 (PK6, PF3D7_1337100) (UniProt Q8IDW1). The assay can be described thus: PfPK6 kinase inhibitors, biochemical, TCAMS library (AID 1159586). As to conditions: recombinant PfPK6, Kinase-Glo ATP depletion luminescence.
For assay [7], the target named is Protein kinase 7 (PK7), Plasmodium falciparum 3D7 (PF3D7_0213400) (UniProt Q7YTF7). Description: inhibition of Plasmodium PK7 catalytic activity – biochemical, TCAMS antimalarial set, Kinase-Glo luminescence (AID 1159587). The conditions noted are these: recombinant PfPK7, Kinase-Glo ATP depletion luminescence.
The target of assay [8] is Calcium-dependent protein kinase 4 (Plasmodium falciparum (isolate 3D7)) (UniProt Q8IBS5). Description: PfCDPK4 kinase inhibitors, biochemical, TCAMS library (AID 1159588; cut-off not given, nearly all actives have IC50 up to about 0.91 µM). The conditions noted are these: recombinant PfCDPK4, Kinase-Glo ATP depletion luminescence.
Sequence of Calcium-dependent protein kinase 4 (Plasmodium falciparum (isolate 3D7)) (Q8IBS5 whole entry, looked up): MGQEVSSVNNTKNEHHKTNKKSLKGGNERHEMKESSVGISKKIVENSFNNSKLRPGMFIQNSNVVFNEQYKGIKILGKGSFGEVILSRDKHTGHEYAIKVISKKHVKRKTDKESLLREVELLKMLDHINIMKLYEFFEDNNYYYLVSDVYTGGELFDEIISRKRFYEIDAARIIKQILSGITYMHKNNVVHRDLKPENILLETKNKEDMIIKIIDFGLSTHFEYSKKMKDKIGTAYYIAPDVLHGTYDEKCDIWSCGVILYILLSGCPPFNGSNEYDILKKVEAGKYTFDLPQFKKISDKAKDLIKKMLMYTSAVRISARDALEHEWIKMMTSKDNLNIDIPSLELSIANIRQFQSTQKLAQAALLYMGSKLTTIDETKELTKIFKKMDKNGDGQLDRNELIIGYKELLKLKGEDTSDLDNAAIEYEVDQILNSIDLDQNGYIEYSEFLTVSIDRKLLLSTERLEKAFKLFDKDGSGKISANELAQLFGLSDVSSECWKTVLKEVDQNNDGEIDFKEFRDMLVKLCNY

Sequence of L-lactate dehydrogenase (Plasmodium falciparum (isolate CDC / Honduras)) (Q27743 whole entry, looked up): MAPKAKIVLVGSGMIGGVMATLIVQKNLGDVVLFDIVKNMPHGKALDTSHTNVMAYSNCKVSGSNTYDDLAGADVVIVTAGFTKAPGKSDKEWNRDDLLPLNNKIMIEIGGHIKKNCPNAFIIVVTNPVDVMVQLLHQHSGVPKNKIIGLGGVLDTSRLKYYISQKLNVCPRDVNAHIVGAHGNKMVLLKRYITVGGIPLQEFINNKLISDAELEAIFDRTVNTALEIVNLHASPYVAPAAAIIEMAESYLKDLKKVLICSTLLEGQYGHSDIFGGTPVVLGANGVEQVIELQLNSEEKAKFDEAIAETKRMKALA
Sequence of Plasmodium falciparum protein kinase 6 (PK6, PF3D7_1337100) (Q8IDW1 1-305): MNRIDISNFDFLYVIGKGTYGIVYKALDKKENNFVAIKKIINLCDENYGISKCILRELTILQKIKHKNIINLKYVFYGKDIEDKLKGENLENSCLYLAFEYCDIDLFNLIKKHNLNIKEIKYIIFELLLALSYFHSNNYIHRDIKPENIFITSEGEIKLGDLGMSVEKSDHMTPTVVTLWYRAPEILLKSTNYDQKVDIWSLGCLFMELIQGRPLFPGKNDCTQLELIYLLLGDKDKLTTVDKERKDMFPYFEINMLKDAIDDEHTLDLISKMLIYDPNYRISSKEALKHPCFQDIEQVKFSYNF
Sequence of Protein kinase 7 (PK7), Plasmodium falciparum 3D7 (PF3D7_0213400) (Q7YTF7 1-343): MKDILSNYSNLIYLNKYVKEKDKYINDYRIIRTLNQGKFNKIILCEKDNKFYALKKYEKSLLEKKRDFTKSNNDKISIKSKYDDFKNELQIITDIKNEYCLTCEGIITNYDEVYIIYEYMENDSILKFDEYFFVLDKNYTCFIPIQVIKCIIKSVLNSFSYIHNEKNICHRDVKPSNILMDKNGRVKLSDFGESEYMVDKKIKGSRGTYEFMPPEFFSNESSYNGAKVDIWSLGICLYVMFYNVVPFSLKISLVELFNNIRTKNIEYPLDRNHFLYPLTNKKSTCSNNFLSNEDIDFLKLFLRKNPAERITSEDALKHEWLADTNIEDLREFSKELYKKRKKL
Sequence of Calcium-dependent protein kinase 1 (Plasmodium falciparum (isolate 3D7)) (P62344 whole entry, looked up): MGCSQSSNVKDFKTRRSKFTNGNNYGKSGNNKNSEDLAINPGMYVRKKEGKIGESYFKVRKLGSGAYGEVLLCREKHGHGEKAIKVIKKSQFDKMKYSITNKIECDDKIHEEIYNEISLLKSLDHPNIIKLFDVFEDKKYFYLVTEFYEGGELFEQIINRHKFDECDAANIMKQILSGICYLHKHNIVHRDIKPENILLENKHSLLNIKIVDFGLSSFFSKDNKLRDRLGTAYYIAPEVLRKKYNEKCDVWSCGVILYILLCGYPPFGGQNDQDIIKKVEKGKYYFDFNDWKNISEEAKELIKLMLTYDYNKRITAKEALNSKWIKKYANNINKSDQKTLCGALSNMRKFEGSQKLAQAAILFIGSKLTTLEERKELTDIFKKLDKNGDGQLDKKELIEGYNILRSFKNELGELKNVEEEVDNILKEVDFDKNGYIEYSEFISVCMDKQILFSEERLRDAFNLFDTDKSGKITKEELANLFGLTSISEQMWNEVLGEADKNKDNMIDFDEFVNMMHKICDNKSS

Turning to `N#Cc1ccc(N(CCOc2ccc3c(c2)CCC(=O)N3)Cc2ccccc2C(F)(F)F)cc1C(F)(F)F`, the growth inhibition is 64% (active) in assay [1] and 98% (active) in assay [4]. For the same molecule, the figures for the inhibition in assay [2] and in assay [3] were 19% and 1%, respectively. Also, the outcome in assay [5], in assay [6], in assay [7] and in assay [8] was inactive.

`CN(C)CCCNc1ncnc2c1[nH]c1ccc(F)cc12`: the growth inhibition in assay [1] is -1%; in assay [4] it was 100% (active). Also, the inhibition (as a rule, the drop in the measured response relative to a control, in per cent) in assay [2] is 14%; in assay [3], 1%. Also, the result in assay [5], in assay [6], in assay [7] and in assay [8] was inactive.

Turning to `CCn1ccc2c3c(N)nc(N)nc3ccc21`, the results for the growth inhibition in assay [1] and in assay [4] were 2% and 99% (active), respectively. In addition, the inhibition in assay [2] is 61% (active); in assay [3], 6%. For the same molecule, the result in assay [5], in assay [6], in assay [7] and in assay [8] was inactive.

`N=c1n(CCN2CCCCC2)c2ccccc2n1CC(O)c1ccc(Cl)c(Cl)c1` (stereo not given): the growth inhibition in assay [1] and in assay [4] was 97% (active) in each case. The inhibition is 50% (active) in assay [2] and -2% in assay [3]. The result in assay [5], in assay [6], in assay [7] and in assay [8] was inactive.

Regarding `Cn1nc(-c2ccc(CN[C@@H]3CCc4ccc(O)cc43)cc2)c2cnc(NC3CCCC3)nc21`, the growth inhibition in assay [1] was 8%; in assay [4], 97% (active). For the same molecule, the figures for the inhibition in assay [2] and in assay [3] were 12% and 0%, respectively. The outcome in assay [5], in assay [6], in assay [7] and in assay [8] was inactive.

Regarding `O=C(Nc1ccc(C(F)(F)F)cc1)NC1CCN(c2ccnc3ccccc23)C1` (stereo not given), the growth inhibition was 89% (active) in assay [1] and 102% (active) in assay [4]. Besides, the inhibition was 13% in assay [2] and 0% in assay [3]. Besides, the result in assay [5], in assay [6], in assay [7] and in assay [8] was inactive.

For `COc1ccc2nccc(NC(=O)N3CCC(NCc4cc5c(F)ccc(F)c5[nH]4)CC3)c2n1`, the results for the growth inhibition in assay [1] and in assay [4] were 40% and 99% (active), respectively. Further, the inhibition was 6% in assay [2] and -2% in assay [3]. The outcome in assay [5], in assay [6], in assay [7] and in assay [8] was inactive.

For the molecule `O=C(/C=C/c1c[nH]c2ccccc12)NCCCCCN1CCC(c2c[nH]c3ccccc23)CC1`, the figures for the growth inhibition in assay [1] and in assay [4] were 0% and 96% (active), respectively. Besides, the inhibition in assay [2] is 20%; in assay [3], 5%. In addition, the outcome in assay [5], in assay [6], in assay [7] and in assay [8] was inactive.

Consider `CS(=O)(=O)NCCCNCc1cccc(-c2ccc(-c3nc4ccccc4[nH]3)s2)c1`, for which the growth inhibition in assay [1] is -1%; in assay [4], 90% (active). For the same molecule, the inhibition is 24% in assay [2] and 6% in assay [3]. Further, the outcome in assay [5], in assay [6], in assay [7] and in assay [8] was inactive.

As to `Cc1nnnn1-c1ccc(C(=O)N2CCC3(CC2)CN(Cc2ccc(Cl)c(Cl)c2)C(=O)O3)cc1`, the growth inhibition in assay [1] is 99% (active); in assay [4] it was 101% (active). Besides, the inhibition in assay [2] and in assay [3] was 2% in each case. In addition, the result in assay [5], in assay [6], in assay [7] and in assay [8] was inactive.

In the case of `CCN1CCC(N(Cc2ccc(-c3ccc(C(F)(F)F)cc3)cc2)C(=O)Cn2c(CCc3cccc(F)c3F)cc(=O)c3ccc(OCc4ccccc4)cc32)CC1`, the growth inhibition in assay [1] was 86% (active); in assay [4] it was 102% (active). Also, the inhibition in assay [2] is 60% (active); in assay [3], 3%. Besides, the outcome in assay [5], in assay [6], in assay [7] and in assay [8] was inactive.

For the molecule `Cc1cc(-c2ccnc(Nc3cccc(C#N)c3)n2)cc(C)c1O`, the figures for the growth inhibition in assay [1] and in assay [4] were 54% (active) and 88% (active), respectively. Moreover, the results for the inhibition in assay [2] and in assay [3] were 50% (active) and 5%, respectively. Moreover, the outcome in assay [5], in assay [6], in assay [7] and in assay [8] was inactive.

For the molecule `COc1cc2ccccc2c(OC)c1CNCCCCCCNCc1c(OC)cc2ccccc2c1OC`, the figures for the growth inhibition in assay [1] and in assay [4] were 91% (active) and 93% (active), respectively. For the same molecule, the values for the inhibition in assay [2] and in assay [3] were 100% (active) and 0%, respectively. The result in assay [5], in assay [6], in assay [7] and in assay [8] was inactive.

Take `Fc1ccc(CNc2ncc(-c3ccsc3)c(-c3nccs3)n2)cc1`: the values for the growth inhibition in assay [1] and in assay [4] were 77% (active) and 94% (active), respectively. For the same molecule, the inhibition in assay [2] is 7%; in assay [3], -2%. The outcome in assay [5], in assay [6], in assay [7] and in assay [8] was inactive.

As for `Cc1cc(N2CCCC2)nc(Nc2ccc(NC(=O)C(C)C)cc2)n1`, the growth inhibition in assay [1] is 36%; in assay [4], 97% (active). The inhibition in assay [2] is 40%; in assay [3] it was 2%. Also, the result in assay [5], in assay [6], in assay [7] and in assay [8] was inactive.

`Cc1noc(C)c1-c1cccc(CNCc2cccc(-c3ccc(-c4nc5c(C)cccc5[nH]4)s3)c2)c1`: the growth inhibition in assay [1] is 75% (active); in assay [4], 102% (active). Further, the results for the inhibition in assay [2] and in assay [3] were 22% and 1%, respectively. The result in assay [5], in assay [6], in assay [7] and in assay [8] was inactive.

For `Cc1cnc(CNCc2ccc(S(=O)(=O)Nc3ccc(Oc4cccc(Cl)c4)cc3)cc2)cn1`, the growth inhibition in assay [1] was -1%; in assay [4], 97% (active). For the same molecule, the values for the inhibition in assay [2] and in assay [3] were 4% and 7%, respectively. The result in assay [5], in assay [6], in assay [7] and in assay [8] was inactive.

Consider `CCN(CC(C)O)C(=O)c1ccc(-c2cccc(-c3nc4c(C)cccc4[nH]3)c2)cc1` (stereo not given), for which the growth inhibition is 32% in assay [1] and 100% (active) in assay [4]. Also, the inhibition in assay [2] was 28%; in assay [3], -2%. The result in assay [5], in assay [6], in assay [7] and in assay [8] was inactive.

Turning to `Cc1ccc2c(O)c([N+](=O)[O-])c(=O)[nH]c2c1`, the growth inhibition is -1% in assay [1] and 98% (active) in assay [4]. The inhibition in assay [2] was 3%; in assay [3] it was -4%. Moreover, the outcome in assay [5], in assay [6], in assay [7] and in assay [8] was inactive.

In the case of `O=C(NC1CCCc2ccccc21)[C@@H]1CCCN1C(=O)c1ccc(O)c(-c2cccc([N+](=O)[O-])c2)c1` (stereo not given in full), the growth inhibition in assay [1] and in assay [4] was 99% (active) throughout. Besides, the inhibition in assay [2] is -5%; in assay [3], 5%. Also, the result in assay [5], in assay [6], in assay [7] and in assay [8] was inactive.
